Values joined by “and” are separate entries in the source; they are usually repeats but may differ in a detail not shown here. Identical values can stand only once. This is part of a sample that, as a whole, favours compounds with a hit. Of some 83,000 tested, about 20% had one in any assay.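 Single-concentration screen, 48 h exposure, 96-well plates. Endpoint: percent growth. Below 10 = active.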 Active and inactive are the calls of the source. Where a SMILES comes first, the peptide text is derived from it. The star is where a group is joined. Trt = c1ccc(C(c2ccccc2)(c2ccccc2)*)cc1; Cbz = O=C(OCc1ccccc1)*
Assays:
Experiment in all cases: NCI-60 one-dose screen, 48 h (100 = growth as untreated, 0 = no growth, -100 = all killed)
Details in all cases: 10 µM unless noted
[1] = tested on: SK-MEL-2 melanoma
[2] = tested on: SN12C renal
[3] = tested on: UO-31 renal
[4] = tested on: TK-10 renal
[5] = tested on: ACHN renal
[6] = tested on: CAKI-1 renal
[7] = tested on: A498 renal
[8] = tested on: MOLT-4 leukemia
[9] = tested on: RPMI-8226 leukemia
[10] = tested on: OVCAR-5 ovarian
[11] = tested on: SK-OV-3 ovarian
[12] = tested on: IGROV1 ovarian
[13] = tested on: OVCAR-3 ovarian
[14] = tested on: NCI/ADR-RES ovarian
[15] = tested on: CCRF-CEM leukemia
[16] = tested on: SR leukemia
[17] = tested on: OVCAR-8 ovarian
[18] = tested on: OVCAR-4 ovarian
[19] = tested on: HS 578T breast

Measured: growth

CN(C)c1ccc(C(=C2C=CC(=[N+](C)C)C=C2)c2ccc(N(C)C)cc2)cc1 (tested in a mixture with another compound)
active: [1] -66.9% | [2] -48.3% | [3] -80.8% | [4] -79.2% | [5] -98.6% | [6] -43.7% | [7] -93.2% | [8] -23.7% | [9] -52.6% | [10] -66.9% | [11] -81.1% | [12] -63.8% | [13] -93.5% | [14] -4.74%

COc1cc(/C=C/C(C)=O)ccc1O
inactive: [1] 105% | [2] 98.1% and 104% | [3] 66% and 88.4% | [4] 97.7% and 142% | [5] 95.9% and 95% | [6] 93.4% and 115% | [7] 79.1% and 116% | [15] 28.4% and 78.1% | [8] 95.8% and 87.2% | [16] 93.2% and 89.3% | [9] 116% | [17] 104% and 105% | [10] 92.3% and 102% | [18] 108% and 103% | [11] 94% and 112% | [12] 101% and 119% | [13] 100% and 106% | [14] 107% and 100%

C[n+]1c(/C=C/c2ccc([N+](=O)[O-])cc2)ccc2ccccc21
inactive: [1] 103% | [2] 102% | [3] 63.3% | [4] 112% | [5] 116% | [6] 81.3% | [7] 92.4% | [15] 112% | [8] 90.7% | [9] 102% | [10] 112% | [18] 105% | [12] 104% | [13] 99.5% | [19] 99.7% | [14] 102%

COC(=O)C(CSC(c1ccccc1)(c1ccccc1)c1ccccc1)NC(=O)C(CC(N)=O)NC(=O)OCc1ccccc1 (stereo not drawn) (Cbz-Asn-Cys(Trt)-OMe; configuration not given here)
active: [1] -23% | [8] 3.12% | [9] 2.8% | [13] -5.78%
inactive: [2] 29.2% | [3] 58.4% | [4] 48.4% | [5] 28.3% | [6] 44.3% | [7] 21.1% | [15] 40.3% | [17] 13.1% | [10] 67% | [11] 14.2% | [12] 48.6% | [14] 63.2%

CCC1OC(OC)C=CC1=O (stereo not given)
inactive: [1] 129% | [2] 94.7% | [3] 93.4% | [4] 110% | [5] 113% | [6] 113% | [7] 90.3% | [15] 94.5% | [8] 103% | [16] 81.5% | [9] 110% | [17] 117% | [10] 123% | [11] 102% | [12] 137% | [13] 95.4% | [14] 111%

O=C1C=CC(=O)N1C1c2ccccc2-c2ccccc21
inactive: [1] 100% | [2] 94.2% | [3] 75.5% | [4] 51.4% | [5] 57.8% | [6] 55.7% | [7] 93.8% | [15] 30.4% | [8] 33.8% | [9] 90.7% | [17] 99.8% | [10] 109% | [18] 110% | [11] 96.5% | [12] 99.4% | [13] 35.4% | [19] 102% | [14] 100%

CNC(=O)N/N=C/c1ccc([N+](=O)[O-])o1
inactive: [1] 97.1% | [2] 90.7% | [3] 90.5% | [4] 111% | [5] 106% | [6] 114% | [7] 102% | [15] 96.8% | [8] 82.7% | [9] 83.6% | [10] 110% | [12] 98.1% | [13] 103% | [14] 108%

O=C1N[C@H]2[C@H](CS[C@H]2CCCCC(=O)N(CCP(c2ccccc2)c2ccccc2)CCP(c2ccccc2)c2ccccc2)N1
inactive: [1] 81.3% | [2] 94.4% | [3] 77.3% | [4] 97.4% | [5] 95.7% | [6] 99.2% | [7] 94.2% | [15] 62.7% | [8] 82.8% | [9] 57% | [10] 95.2% | [18] 87.9% | [19] 84.4% | [14] 101%
active: [12] -47.4%

O=C1C2=C(Nc3cc([N+](=O)[O-])ccc3N2)OC1c1c2ccccc2cc2ccccc12 (stereo not given)
inactive: [1] 87.4% | [2] 30.6% | [3] 28.3% | [4] 73.5% | [5] 51.4% | [6] 53.1% | [7] 104% | [16] 23.5% | [9] 15% | [17] 47.5% | [10] 75.8% | [18] 50% | [12] 52.3% | [13] 69.4% | [14] 38.3%
active: [15] 9.72% | [8] 8.22%

CC(=Nc1ccc(N(C)C)cc1)c1ccccc1
active: [9] 7.42%
inactive: [1] 78.4% | [2] 50.4% | [3] 55% | [4] 72.6% | [5] 59.8% | [6] 79.8% | [7] 70.4% | [15] 52.2% | [8] 66.7% | [16] 32.6% | [17] 25.7% | [10] 106% | [18] 69.9% | [12] 58.8% | [13] 25.3% | [14] 74.7%

Cn1c2c(c3ccccc31)CCN1C[C@@H]3CCCC[C@H]3C[C@@H]21
active: [1] -2.5% | [7] -5.89% | [19] -16.9% | [14] -36.1%
inactive: [2] 32.7% | [3] 22.9% | [4] 32.2% | [5] 30.4% | [6] 18.9% | [15] 25.2% | [8] 31.3% | [9] 16.7% | [17] 20.2% | [10] 25% | [18] 40.9%

O=C(/C=C/C=C/c1ccccc1)c1ccco1
inactive: [1] 103% | [2] 99.8% | [3] 62.6% | [4] 128% | [5] 107% | [6] 97.3% | [7] 106% | [15] 30.2% | [16] 16.7% | [9] 10.8% | [17] 89.1% | [10] 108% | [11] 105% | [12] 64.8% | [13] 85.6% | [19] 62.6% | [14] 91.3%

C=C(Cl)C(=NC(C)(C)C)Nc1ccccc1C
inactive: [1] 139% | [2] 83.5% | [3] 80.7% | [4] 106% | [5] 91% | [6] 104% | [7] 105% | [15] 98.1% | [8] 72.2% | [9] 75.1% | [17] 89.2% | [10] 114% | [18] 91.7% | [11] 105% | [12] 119% | [13] 65.9% | [19] 96.5% | [14] 107%

CC(=O)ON=C1C=CC(=C(C#N)c2ccccc2)C=C1
inactive: [1] 41.2% | [2] 18% | [3] 38% | [4] 21.1% | [5] 14% | [6] 19.9% | [7] 102% | [15] 23.5% | [8] 40.8% | [16] 17.4% | [9] 18.7% | [18] 60.6%
active: [17] 2.27% | [12] 2.9% | [13] -30.6% | [14] -10.8%

CCN(CC)CC(C)(C)C(=O)/C=C/c1ccc(Cl)c(Cl)c1
inactive: [18] 30.3% | [11] 42.7% | [19] 10.2%
active: [1] -33.2% | [2] -43.8% | [3] -72% | [4] -34.7% | [5] -42.8% | [6] -32.3% | [7] -24.3% | [15] 5.91% | [8] 2.21% | [9] 2.2% | [10] -43.1% | [12] -7.68% | [13] -66.3% | [14] -12.6%

S=C(NCCNC(=S)[S][Sn]([c]1ccccc1)([c]1ccccc1)[c]1ccccc1)[S][Sn]([c]1ccccc1)([c]1ccccc1)[c]1ccccc1
active: [1] -93.1% | [2] -79.7% | [3] -100% | [4] -100% | [5] -100% | [6] -71.3% | [15] -35.3% | [8] -32.8% | [16] 0.639% | [9] -24% | [10] -93.6% | [11] -100% | [12] -84.8% | [13] -98.5% | [14] -64.5%
